Z-score data for ten molecules are collected here from PubChem BioAssay.

Each structure is given as a SMILES string. A number with no mark means an inactive call. The rule behind the calls is not given here.

The assay in a line: Pseudomonas biofilm growth suppression – PAO1 strain, BacTiter-Glo luminescence, LB-PBS, primary screen (AID 1144). To be noted: P. aeruginosa PAO1 biofilm, 12 h, higher = more signal.
With `C=CCOC(=O)[C@H]1[C@@H]2C(=O)O[C@@H](c3ccccc3)[C@@H](c3ccccc3)N2[C@@H](c2ccc(OCCOC(=O)[C@H]3C[C@H]4C(=O)N5CCC[C@H]5C(=O)N4[C@H]3c3cccc(OCCO)c3)cc2)[C@]12C(=O)Nc1ccc(I)cc12`, the z-score is -0.315.
For the molecule `CC(C)CN1CCc2nc(-c3ccccc3)c3c(c2CC1)CO[C@@H](C)C3`, the z-score was -0.705.
As to `CC(C)OC(=O)C=C1C[C@@H](c2ccc(C#N)cc2)O[C@@H](c2ccc(C#N)cc2)O1`, the z-score is 0.618.
The value for `C=CC[C@@H]1C=C[C@H](ON=C[C@@H](OC)[C@H](C)C=CCC(=O)OC)[C@@H](CO)O1` was 0.0583.
The same measure for `CN1C(=O)C2C(C1=O)C1C=C(CCCO)C2C(c2ccc(CN3CCCC3)cc2)N1C` (stereo not given): 0.675.
The value for `COCC(=C=CC[C@@H](O)c1ccccc1OCCO)CCO` was -0.118.
For `COCCOC(=O)N1C(=O)[C@@]2(c3cc(C#CCNC(N)=O)ccc31)[C@H](c1ccc(O)cc1)N1[C@H](c3ccccc3)[C@H](c3ccccc3)OC(=O)[C@H]1[C@@H]2C(=O)N1CCCCCCC1`, the z-score is -0.945.
The same measure for `C=C(/C(=C/C[C@H](OC(=O)c1ccncc1)c1ccc(OCCO)cc1)c1cnc2ccccc2c1)C(C)C`: -0.295; for `Cc1cc2c(c(=O)o1)[C@H](O)[C@H]1O[C@H]1C2=O`: 1.6.
The same measure for `COC(=O)[C@@H]1CC[C@H](C)[C@@H](c2ccc(C)cc2)N1C(=O)c1ccc(C=NOC[C@@H](O)COCc2ccco2)cc1`: 1.18.
